Lmaj promast: Leishmania major promastigote growth inhibition | inhibition, % at 10 µM | Leishmania major promastigotes, resazurin fluorescence viability | actives 9% (n = 200,000); in the data active means inhibition above about 50%;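 further: promastigotes grown with compound for 44 hours at 28 °C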
RAM inhibit: yeast RAM network inhibition | actives 1.8% (n = 190,000) | S. cerevisiae dse1pr::URA3 reporter, 5-FOA growth OD615, 2 d; analog-sensitive cbk1-as2 kinase mutant strain | inhibition, % at 50 µM | AID 868;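 active means inhibition above a set limit, 3 SD over mean compound inhibition, cut at about 8.4% in these data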;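 further: inhibition rescues growth on 5-FOA so higher OD means more RAM inhibition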
CHOP inh: CHOP inhibition in unfolded protein response | CHO-K1 CHOP-promoter luciferase, tunicamycin-induced, 15-18 h | inhibition, % at 10 µM | actives 3.8% (n = 220,000) | AID 2732;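 active means compounds that reduced the stress-induced luciferase reporter signal by more than about 70% of percent inhibition, limit read from the data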
WT yeast gro inh: growth inhibition of WT yeast, mitochondrial fusion screen; mitochondrial fusion phenotypic screen, WT strain; inhibition, % at 10 µM; actives 2.1% (n = 190,000); AID 1362; in the data active means inhibition above about 58%; tested in S. cerevisiae
Large screens that a line does not name were inactive. An excerpt weighted towards active compounds, which were near 13% of everything screened.

Cc1ccc(CNS(=O)(=O)c2ccc3c(c2)n(C)c(=O)c(=O)n3C)cc1	Lmaj promast 99
Cc1cc2cc3c(cc2nc1SCC(=O)Nc1nc(C)c(C)s1)OCO3	Lmaj promast 83.2
O=C(NC1CCCCC1)N1CCN(C2CCCCC2)CC1	Lmaj promast 68
C=CCc1ccc(OCCCN2CCCC(C)C2)c(OC)c1 (stereo unspecified)	Lmaj promast 99.6
O=C1C=CC(=O)N1Nc1ccc(Br)cc1	none
O=C(COC(=O)CCC(=O)c1ccc(Cl)cc1)NC1CC1	none
CCN(CCCNC(=O)CN1C(=O)COc2ccccc21)c1cccc(C)c1	CHOP inh 86.5
Cc1ccc(-n2cc(C(=O)c3ccccc3O)cn2)cc1	none
Cc1ccc(C2=NN(C(=O)CCC(=O)O)C(c3cn(-c4ccccc4)nc3-c3ccc(C)cc3)C2)cc1 (stereo unspecified)	CHOP inh 95
O=C(N/N=C/c1cc([N+](=O)[O-])ccc1O)c1ccc2c(c1)OCCO2	Lmaj promast 98
O=C(OCc1ccc(Br)cc1)c1ccncc1	none
COC(=O)c1ccc(/C=N/N2CCN(Cc3ccc(C)cc3C)CC2)cc1	Lmaj promast 83.9
CC(C)CCn1c(=O)c2ccccc2n2c(CCl)nnc12	Lmaj promast 93.5
COc1ccc(S(=O)(=O)Nc2cccc(Cl)c2)cc1OC	none
COc1ccc(C2c3ccc4ccccc4c3Oc3ncn(Cc4ccco4)c(=N)c32)cc1OC (stereo unspecified)	Lmaj promast 58
CCN(CC)c1ccc(/C=N/NC(=O)c2ccco2)c(O)c1	none (no result: Lmaj promast, RAM inhibit, WT yeast gro inh)
COCCN=c1scc(-c2cc(OC)ccc2OC)n1/N=C/c1c[nH]c2ccccc12	WT yeast gro inh 58
COC(=O)[C@@]1(Cc2ccc(F)cc2)[C@H]2c3cc(C(=O)N(C)C)n(Cc4ccc(OC)c(OC)c4)c3C[C@H]2CN1C(=O)c1ccccc1	none
O=S(=O)(Nc1nc2ccccc2nc1N1CCc2ccccc2C1)c1ccc(Br)cc1	none
COc1ccccc1NC(=S)NC(NC(=O)CC(C)C)C(Cl)(Cl)Cl (stereo unspecified)	none
O=C(Nc1ccc2c(c1)OCCO2)N1CCN(Cc2ccccc2)CC1	none
N#CC(C(=O)Nc1ccc(Cl)cc1)=C1Nc2ccccc2N1	CHOP inh 90
Cc1cc(CN2CCN(CCC#N)CC2)c(O)c(C2(C)CCCCC2)c1	WT yeast gro inh 83.6
COc1cccc(C2=NN(C(=O)c3cccs3)C(O)(C(F)(F)F)C2)c1 (stereo unspecified)	CHOP inh 74.5
Cc1ccc(S(=O)(=O)NCc2c(-c3ccccc3)noc2C)cc1	none (no result: Lmaj promast, RAM inhibit, WT yeast gro inh)
Cc1c(/C=N/NC(=O)C(NC(=O)c2ccc3c(c2)OCO3)C(C)C)c2ccccc2n1C (stereo unspecified)	none
Cn1c(=O)oc2cc(S(=O)(=O)Nc3ccc4c(c3)OCCO4)ccc21	Lmaj promast 63
COc1ccc(-c2cc(=O)oc3cc(OC(=O)C4CCCCC4)ccc23)cc1	RAM inhibit 11.1
Cc1no[n+]([O-])c1COc1cccc(/C=C2\N=C(c3ccccc3)OC2=O)c1	Lmaj promast 64
CCOC(=O)c1ccc(Nc2nnc(C)c3ccccc23)cc1	none (no result: Lmaj promast, RAM inhibit, WT yeast gro inh)
CC(NC(=O)c1ccc(F)cc1)C(=O)NC1=NCCS1 (stereo unspecified)	none
COc1ccc(S(=O)(=O)N2CCOCC2)cc1NC(=O)CSc1cccc[n+]1[O-]	none (no result: Lmaj promast, RAM inhibit, WT yeast gro inh)
CCOc1ccc(Br)cc1S(=O)(=O)Nc1ccc(N2CCOCC2)cc1	none
COCCn1nnnc1C(c1cccc(C#N)c1)N1CCCCCC1 (stereo unspecified)	none
CCCN(CCC)C(=O)Cn1c(=O)n(CCCCCC(=O)Nc2ccccc2)c(=O)c2sccc21	none
CCOC(=O)Cc1c(C)nc(Cc2ccc(OC(C)C)cc2)[nH]c1=O	none
CC(C)c1ccc2c(c1)C1Cc3ccccc3C1N2 (stereo unspecified)	none
CCOc1ccc(/C=N/OCC(=O)NC(c2ccccc2)c2ccccc2)cc1	Lmaj promast 77, RAM inhibit 10
Cc1ccc(-n2[nH]c(C)c(C=Nc3ccc(S(=O)(=O)N4CCOCC4)cc3)c2=O)c(C)c1	Lmaj promast 52
COCCNC(=O)/C(C#N)=C1\N=C(N)c2ccccc21	Lmaj promast 59
COc1cc(SC)ccc1C(=O)OC(C)C(=O)NC1CCCC1 (stereo unspecified)	none
CCc1nc(N(CC)CC)c2oc3ccccc3c2n1	CHOP inh 91.0
N/C(Cc1ccc(Cl)c(Cl)c1)=N\OC(=O)c1ccc(Br)o1	none (no result: Lmaj promast, RAM inhibit, WT yeast gro inh)
Cc1ccc(C(=O)N2CCCC(C(=O)c3ccc(Oc4ccccc4)cc3)C2)cn1 (stereo unspecified)	none
O=C(N/N=C\c1ccc(-c2ccccc2[N+](=O)[O-])o1)C1COc2cc3ccccc3cc2O1 (stereo unspecified)	Lmaj promast 96.1
COc1ccc(N(C)S(=O)(=O)c2cccc(C(=O)OC(C(=O)Nc3cc(C)cc(C)c3)c3ccccc3)c2)cc1 (stereo unspecified)	Lmaj promast 96
COc1ccc(CCNC(=O)CCCn2c(SCC(N)=O)nc3cc4c(cc3c2=O)OCO4)cc1OC	none
Cc1nn(Cc2ccc(Cl)c(Cl)c2)c(C)c1NC(=O)c1cc(CC(C)C)on1	CHOP inh 93
Cc1cccc(NC(=S)N2CCCCC2c2cccnc2)c1C (stereo unspecified)	none (no result: Lmaj promast, RAM inhibit, WT yeast gro inh)
CO/N=C/C(=N\Nc1ccc(C)cc1)C(=O)c1ccc(OC)cc1	RAM inhibit 10 (no result: CHOP inh)
COc1ccc(OCC(O)CNC(=O)c2ccc(C)cc2)cc1 (stereo unspecified)	none (no result: Lmaj promast, RAM inhibit, WT yeast gro inh)
CCN(c1ccc(NC(=O)CCNC(=O)c2ccco2)cc1)C(C)C	Lmaj promast 54
COc1cccc(C(=O)O/N=C(\N)Cc2ccc(Cl)cc2)c1	WT yeast gro inh 68
CC1(C2CC2)NC(=O)N(CC(=O)Nc2ccccc2-c2ccccc2)C1=O (stereo unspecified)	none
CCC(=O)N(Cc1ccco1)c1nc(-c2ccc(OC)cc2)cs1	RAM inhibit 10.0
CCc1cc2c(C)cc(=O)oc2cc1OC(=O)C1CCCN1C(=O)OC(C)(C)C (stereo unspecified)	Lmaj promast 89
O=C(O)c1cc2n(n1)CCN(Cc1ccccc1Cl)C2=O	none
O=C(CSc1nc2c(sc3ccccc32)c(=O)n1CCCN1CCOCC1)NC1CCCC1	none
COc1ccccc1NC(=O)N1c2ccccc2NC(=O)CC1C (stereo unspecified)	none (no result: Lmaj promast, RAM inhibit, WT yeast gro inh)
CCc1ccc(Nc2nnc(SCC(=O)N(C)CC(=O)Nc3ccccc3CC)s2)cc1	Lmaj promast 73
Cc1ccc(NC(=O)CSCC(N)=O)cc1C	none
Cc1noc2ncnc(Oc3ccc(Cl)cc3Cl)c12	none
COc1cccc(C(=O)N2CCN(C(=O)c3cccc(F)c3)CC2)c1	none
CCc1nnc(NC(=O)c2cccc(C(=O)Nc3nnc(CC)s3)n2)s1	Lmaj promast 99, WT yeast gro inh 63
Cc1ccc(-c2csc3ncnc(Cl)c23)cc1	none
CC(C)Cc1nc2sc3c(c2c(=O)n1N)CC(C)(C)OC3	none (no result: Lmaj promast, RAM inhibit, WT yeast gro inh)
CN(C)c1ccc(/C=C/C(O)=C2/C(=O)N(C)C3(C)CC2c2ccccc2O3)cc1 (stereo unspecified)	Lmaj promast 66.2
CCOc1ccc2nc(SCC(=O)Nc3ccc4c(c3)OCCO4)[nH]c2c1	Lmaj promast 97 (no result: WT yeast gro inh)
CC(=O)c1ccc(-c2ccc(C(=O)N3CCCc4ccccc43)o2)cc1	RAM inhibit 9.4
